# According to PMC7819943, “Rice protein-binding microarrays: a tool to detect cis-acting elements near promoter regions in rice”:
# The full ranking holds about 68,000 sequences; the median of “fluorescence intensity (a.u.)” is about 9,100, and the highest 2% start at about 16,000. The sample holds the highest values, similar sequences and a random draw of the others, so the mix is not that of the screen.
# Target: OsWRKY34 (Oryza sativa, UniProt Q0JBA9 1-250)
# Assay: protein-binding microarray (RPBM); PBS, 2% BSA, 51.3 ng/ul salmon testes DNA, 50 uM zinc acetate, 200 nM TF, 25 C, 1 h; high values mean tight binding
# Conditions: protein: recombinant; tags: N-terminal polyhistidine and DsRed monomer fusion (pET32a); label: CyDye5-dUTP incorporated in the synthesized complementary strand; 3' TTTTT single-stranded linker to array surface; dsDNA, one strand shown
# Procedure, shortened: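 Using Ni–NTA, transcription factors fused N-terminally to polyhistidine and DsRed were purified after expression in E. coli BL21-CodonPlus. These were incubated at 200 nM with a blocked, double-stranded custom Agilent array for 1 h at 25 °C in a buffer containing 50 µM zinc acetate, and the array was washed. The binding signal is per-feature fluorescence intensity (arbitrary units) on an Axon 4000B scanner.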
# Sequence of OsWRKY34 (Q0JBA9 entry or part of it): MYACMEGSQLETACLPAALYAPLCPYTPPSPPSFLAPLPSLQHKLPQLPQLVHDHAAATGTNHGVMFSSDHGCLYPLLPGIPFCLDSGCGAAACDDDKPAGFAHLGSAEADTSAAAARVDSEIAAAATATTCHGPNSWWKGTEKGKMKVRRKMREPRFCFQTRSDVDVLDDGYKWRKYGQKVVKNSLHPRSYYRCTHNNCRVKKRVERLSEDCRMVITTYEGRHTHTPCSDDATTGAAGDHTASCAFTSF
row,Sequence,binding signal
1,GTGGCGGCGGAGGAGGTGGGATGGGGATTTGATGATGGCCCGGAGTCACCTAGTGCAG,8320 fluorescence intensity (a.u.)
2,GGCTATCGGTGGGTGGGTGGGGTGTACTACTCCCCTATAACGGAGTCACCTAGTGCAG,22200 fluorescence intensity (a.u.)
3,ATATGTCTGACTTGTACTTTTATGTTATTTTTCCTCTAATCGGAGTCACCTAGTGCAG,13900 fluorescence intensity (a.u.)
4,TTTGTTCTCTTTTATATGTAACACTTGCATATTTACCTTCCGGAGTCACCTAGTGCAG,8980 fluorescence intensity (a.u.)
5,TTTCTTTGTTGTCTCACTTTCCCTTTTTCCACTTCTTTTTCGGAGTCACCTAGTGCAG,11700 fluorescence intensity (a.u.)
6,GAGGATTGATTTGTTTTTTTTTTTTGGGGTTTTCTCTTCTCGGAGTCACCTAGTGCAG,16300 fluorescence intensity (a.u.)
7,CTCCGTCGCCACTCACACCCATGGCCTTGACCGCTACTAGCGGAGTCACCTAGTGCAG,9550 fluorescence intensity (a.u.)
8,AGTCCGACTTTTCCTTTTTTTTTTCCGTGTTTTCCGTTTCCGGAGTCACCTAGTGCAG,14800 fluorescence intensity (a.u.)
9,GGGATTTGGTGGCTGCTCGCCTCTCGCGTTTCTTTTGCTGCGGAGTCACCTAGTGCAG,10200 fluorescence intensity (a.u.)
10,CTCCCTGAGTCTAGTCCCGATCCCCACCGTTGACCGAAGTCGGAGTCACCTAGTGCAG,19900 fluorescence intensity (a.u.)
11,TTTCTACACCCTGTAGATCCTTGGACCCACATGCAGACCACGGAGTCACCTAGTGCAG,8730 fluorescence intensity (a.u.)
12,CGTCCAACTTTGATCGTCCGTTTTATTTGAATTTTTTTATCGGAGTCACCTAGTGCAG,11200 fluorescence intensity (a.u.)
13,CCTGCCGTTTTCTTTTTCTTTTTCTTTCCTTTTCCTTTTTCGGAGTCACCTAGTGCAG,17000 fluorescence intensity (a.u.)
14,TTGATTTTGCTCGTGGTGTGTGTTTGTGTTTGGTATGGTTCGGAGTCACCTAGTGCAG,18400 fluorescence intensity (a.u.)
15,AATCGCCGTTCTAGCTTTTTGGTCTTGGTCTTTTTTTATCCGGAGTCACCTAGTGCAG,21400 fluorescence intensity (a.u.)
16,TTAGCACATGTTTGACCGTTCGTCTTATTCAAAATTTTTTCGGAGTCACCTAGTGCAG,12600 fluorescence intensity (a.u.)
17,TTTTCATCTGAGCTTATGTTCCAACTTTTATTTTTAATCACGGAGTCACCTAGTGCAG,8780 fluorescence intensity (a.u.)
18,TGTTATATTTGTATTTGTGCTTTGCTTCTTCTAGGCTTTTCGGAGTCACCTAGTGCAG,8740 fluorescence intensity (a.u.)
19,ATTGTTCGTCGAACTTTATCATATTATTAATCATCATATACGGAGTCACCTAGTGCAG,8960 fluorescence intensity (a.u.)
20,AACTAGGTCCCTCGGCGGTTTTGACTCCTGTTTTGTCCAACGGAGTCACCTAGTGCAG,12500 fluorescence intensity (a.u.)
21,ATTATATTTTAGGTCGCATTTTGATTCTTTTCATGTAATCCGGAGTCACCTAGTGCAG,8660 fluorescence intensity (a.u.)

row,Sequence,binding signal
1,TTATTTTCTCCACTCACTACTTGTTCGTTTAGCAATTTGTCGGAGTCACCTAGTGCAG,8750 fluorescence intensity (a.u.)
2,ATATTTAAAAAAGTCAACGGCGTCAAACATTTTGAAACGGCGGAGTCACCTAGTGCAG,16800 fluorescence intensity (a.u.)
3,ACTCATGGATGCAGGTCCACCTACATACGTACTACCACAACGGAGTCACCTAGTGCAG,8570 fluorescence intensity (a.u.)
4,TACCTCCGTTTTTTAATAGATGACGCCGTTGACTTTTTCTCGGAGTCACCTAGTGCAG,25000 fluorescence intensity (a.u.)
5,GCTTTTCTTTGTCCATCCATCTATCTTTTTCTCCATCTTTCGGAGTCACCTAGTGCAG,8440 fluorescence intensity (a.u.)
6,CATATCAGTGGTTAACTGTGCTGTCTCAGTTGATCTCCCGCGGAGTCACCTAGTGCAG,8360 fluorescence intensity (a.u.)
7,TGTCCGGTATTTTAAGTTTAGGGTGAGTAATATCTGGTTTCGGAGTCACCTAGTGCAG,10600 fluorescence intensity (a.u.)
8,ACCCGCACACCGTCCCGTGCCAGCTGCCTCGCCACCGTTCCGGAGTCACCTAGTGCAG,11900 fluorescence intensity (a.u.)
9,GATTGATTATCCTTTTCTTAAACTATTTTCCTGTTTTTCACGGAGTCACCTAGTGCAG,13200 fluorescence intensity (a.u.)
10,TTCCAGTTAGCAACGCATTGAGCCATTTTTACATATTCTGCGGAGTCACCTAGTGCAG,57100 fluorescence intensity (a.u.)
11,CGGCGGAGGGAGGATCGGGGTGGGTGGCGCAGCGGCGACGCGGAGTCACCTAGTGCAG,11200 fluorescence intensity (a.u.)
12,ATCTCCGGCGTTTTTCAACCGTATGGCAATGATCATCCTTCGGAGTCACCTAGTGCAG,11100 fluorescence intensity (a.u.)
13,GTATTCCTACTTGAACTCTTCTTTTACTTTATTTTTCTAACGGAGTCACCTAGTGCAG,10600 fluorescence intensity (a.u.)
14,CATGGAGGGAGGGAGGGAGGCGGAAGCGGAGGCGTGGGAGCGGAGTCACCTAGTGCAG,9980 fluorescence intensity (a.u.)
15,TGTTGGTGAATGGTAATTTTTTGGGTTGATATGTTGCTGACGGAGTCACCTAGTGCAG,9580 fluorescence intensity (a.u.)
16,ATACTGAGAAAGTGCCAAGTTTTTGTCTGCTTCATGTAACCGGAGTCACCTAGTGCAG,8110 fluorescence intensity (a.u.)
17,TCGGCGGCGAGGTGGTGGCGGTGGCGGTGGTGGGAGTAGTCGGAGTCACCTAGTGCAG,15200 fluorescence intensity (a.u.)
18,CGACTACTCGGCCGGCCACCTGCGCCGTCTCTACCCCGAGCGGAGTCACCTAGTGCAG,9320 fluorescence intensity (a.u.)
19,TTTTGAGTTTTTGTGTGAACTGTTTGACCACTCGTCTTATCGGAGTCACCTAGTGCAG,8250 fluorescence intensity (a.u.)
20,CCTCCGTTTCTATATATTTAATATTGTTGACTTTTTAGCACGGAGTCACCTAGTGCAG,12000 fluorescence intensity (a.u.)
21,TAGATCTCTTGCTTTGGGTGTTGTTTGCTCTAGGTGTTCTCGGAGTCACCTAGTGCAG,8250 fluorescence intensity (a.u.)

row,Sequence,binding signal
1,CCTGACGTGCTTCACCTCACCTGCTCATTTTTTATTTCCCCGGAGTCACCTAGTGCAG,17300 fluorescence intensity (a.u.)
2,GGGAGTCAAAGTAGACTTATTCTTCCCCAATCCATCTCAGCGGAGTCACCTAGTGCAG,8330 fluorescence intensity (a.u.)
3,AATTTTTTTTTGCTTACAAAGGGTGAAACTTTCTCTCTCTCGGAGTCACCTAGTGCAG,8500 fluorescence intensity (a.u.)
4,CCCACTATCATCCGTCATCCGTGCAACGCACGGGCATTATCGGAGTCACCTAGTGCAG,9340 fluorescence intensity (a.u.)
5,CCTCTACGCGCGGCCAACGCCGCCGCCGCCGCCGCCGCTCCGGAGTCACCTAGTGCAG,8370 fluorescence intensity (a.u.)
6,GAAAAATCTTTCCAGTGGTAGTGTGTTGCTCTCGGCCTCGCGGAGTCACCTAGTGCAG,8320 fluorescence intensity (a.u.)
7,AAACTTAGCAAGAGCTCTGACCTATTGGAAAATTTTCTTTCGGAGTCACCTAGTGCAG,9480 fluorescence intensity (a.u.)
8,AGCATATCAGCCACTCTTTCTTCTTTGTCTTTATCAACTCCGGAGTCACCTAGTGCAG,8250 fluorescence intensity (a.u.)
9,AGCCACCTTGTCGTTTTCCGCTCCTCACCTGCTCAACTTCCGGAGTCACCTAGTGCAG,9800 fluorescence intensity (a.u.)
10,TGTATGATGCCTTTAACTTTTTAACCAACGTTTAATGTTTCGGAGTCACCTAGTGCAG,9010 fluorescence intensity (a.u.)
11,GCTGCGCACCTAATGCTACTGTTTTGTTAGTATTTATTTACGGAGTCACCTAGTGCAG,8460 fluorescence intensity (a.u.)
12,ACCTGTATTTGTCATTATTTAGTGGACTCTGCTTAGTTCTCGGAGTCACCTAGTGCAG,19300 fluorescence intensity (a.u.)
13,GTGTTGTGTTTATTTTTTTATAATATCCATGATTGTAATCCGGAGTCACCTAGTGCAG,9640 fluorescence intensity (a.u.)
14,TCACCCTTCACCTGCATGATCCTCTCTTTTTCAATCCCTCCGGAGTCACCTAGTGCAG,9340 fluorescence intensity (a.u.)
15,GCGGGGCGGTGACAACGACGGCGGTGCGGGGCGGTGGTGACGGAGTCACCTAGTGCAG,10300 fluorescence intensity (a.u.)
16,GCTCGCCGCGTGCTCTCGTCATCCATCCGACCCACGCCCGCGGAGTCACCTAGTGCAG,11000 fluorescence intensity (a.u.)
17,AGTCGCAGTGGTTTTGGTTGGTTGGTTGATTACATTTTGACGGAGTCACCTAGTGCAG,20000 fluorescence intensity (a.u.)
18,TTAACCTCTCTCTTAATTTCAGTTTGTTTGTTCGTTCGTTCGGAGTCACCTAGTGCAG,9010 fluorescence intensity (a.u.)
19,AAGCTGGTTTGGCTAATTGTGTTGTGTAACTATAAATCTTCGGAGTCACCTAGTGCAG,8280 fluorescence intensity (a.u.)
20,GGGTCGGTTTCTCTCTTGCTGTCTTCTCGATCGATCGATGCGGAGTCACCTAGTGCAG,20200 fluorescence intensity (a.u.)
21,CGTTTTTGCTCGGGTGGGCTGGGTTAGGGACTCATCTGCACGGAGTCACCTAGTGCAG,23800 fluorescence intensity (a.u.)

row,Sequence,binding signal
1,CTCCTCCCAACTTTCCCCTTTGCTACAGTAGCTCCTTCTTCGGAGTCACCTAGTGCAG,8100 fluorescence intensity (a.u.)
2,TGATCTTTTGTTTCCTGCTTGGTATAGTATAAGCTCTCATCGGAGTCACCTAGTGCAG,8800 fluorescence intensity (a.u.)
3,GGGTGGGATTGGGATTGGGAAATGAATGAAGGGTTAGGATCGGAGTCACCTAGTGCAG,16400 fluorescence intensity (a.u.)
4,TAGGTGAGGGCGGTGCGCTTGTCGACGGGGTTGAAGGGGACGGAGTCACCTAGTGCAG,10700 fluorescence intensity (a.u.)
5,CTTGATTACCCCGTAGTCAGGTTTGTATGACTAAGCAACCCGGAGTCACCTAGTGCAG,8980 fluorescence intensity (a.u.)
6,TTTTCTATACTGTATTTTGTGTCATTTTCAATCATTGATTCGGAGTCACCTAGTGCAG,14400 fluorescence intensity (a.u.)
7,CACCACACGTCACGCTTCCACCTCCACCTCCACCTCACTGCGGAGTCACCTAGTGCAG,11900 fluorescence intensity (a.u.)
8,AAGATCTCCCAGGCCTCGTGTTTTACGTCAACTGGTTGTACGGAGTCACCTAGTGCAG,8270 fluorescence intensity (a.u.)
9,CGCTACCGGGTTGACTTTTTCCTATCCGTTTCTGGTCCGGCGGAGTCACCTAGTGCAG,22800 fluorescence intensity (a.u.)
10,TCCTCATCTTGTGCTCTCAAGTGTTTTAAGTGCTCTCTTTCGGAGTCACCTAGTGCAG,10500 fluorescence intensity (a.u.)
11,GGGCGGTTCTTCTTCTTCGTCTTCGTCTTGGCGCCGGTCGCGGAGTCACCTAGTGCAG,17200 fluorescence intensity (a.u.)
12,AGGAGGAGGAGGAGGAGGAGGAGGAGGCGGTGGGAGGGATCGGAGTCACCTAGTGCAG,14800 fluorescence intensity (a.u.)
13,CCTCTTCTCCTTCGGTGTGTTCGTCGATGTGCTTTGCTGACGGAGTCACCTAGTGCAG,8580 fluorescence intensity (a.u.)
14,CACACCTCGCCGCTCTTCCCGGCCTCCACCCGCCGCCCTTCGGAGTCACCTAGTGCAG,8510 fluorescence intensity (a.u.)
15,CTACTACTCTTTTCTCAGAGCTAGTGAGGGGCGGGCGGGCCGGAGTCACCTAGTGCAG,17500 fluorescence intensity (a.u.)
16,CCTGCCCGGTGTGCTGTGACTTGCCGTTATCGTCACCGTTCGGAGTCACCTAGTGCAG,10200 fluorescence intensity (a.u.)
17,AGATTATTTTGCTCGATTTTGAATTTTTCATGCATCCGTCCGGAGTCACCTAGTGCAG,9150 fluorescence intensity (a.u.)
18,GTGGGCAGCGGCGGCGGCCGGTGGGAGGAGGGGAAGCATGCGGAGTCACCTAGTGCAG,8380 fluorescence intensity (a.u.)
19,TGCTGGTGGTGGTGGTGGGGATCGAGCCGCTCGCTTCGACCGGAGTCACCTAGTGCAG,11700 fluorescence intensity (a.u.)
20,GGCGTGTTGTGTTCGGGTGGGTGCTGCGCAGGCTGCTGTACGGAGTCACCTAGTGCAG,17300 fluorescence intensity (a.u.)
21,TAACACCGTTGACTTTTTAGCTCATGTTTGACCATTCGTCCGGAGTCACCTAGTGCAG,27400 fluorescence intensity (a.u.)
